Screening data: PubChem, National Center for Advancing Translational Sciences (NCATS)
An excerpt weighted towards active compounds, which were near 7.5% of everything screened.
Rab9 prom act: activates the Rab9 promoter; hit rate 2.8% among 320,000; Huh7 Rab9 promoter-luciferase reporter, luminescence, 24 h; Potency, µM (doses to about 9.22 µM), actives largely listed as activators; further: nearly all actives have a fitted effect of over 60% in size
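Huh7 reporter line, Rab9 promoter upstream of luciferase. Compound exposure 24 h at 37 °C in reduced-serum medium with 10% FBS. Read-out: luminescence.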
ELG1 genotoxic: inducers of genotoxicity in HEK293T ELG1-luciferase cells. hit rate 1.3% among 330,000. AID 504466. HEK293T ELG1-luciferase reporter, luminescence, 16 h. Potency, µM (titrated, usually from 46 µM), most hits filed as activators; further: nearly all actives have a fitted effect of over 60% in size
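After overnight (16 hr) compound treatment at 37 °C, ELG1-luciferase HEK293T cells were lysed with ONE-Glo; luminescence quantified 30 min later at room temperature.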
FLuc modulator: firefly luciferase modulation, counter-screen for miR-21 project; Potency, µM (top dose mostly 57.5 µM), usual class: inhibitors; purified FLuc, Km substrates, luminescence inhibition; P08659; hit rate 6.9% among 360,000; further: nearly all actives have a fitted effect of over 55% in size
Target sequence (P08659 whole entry, looked up): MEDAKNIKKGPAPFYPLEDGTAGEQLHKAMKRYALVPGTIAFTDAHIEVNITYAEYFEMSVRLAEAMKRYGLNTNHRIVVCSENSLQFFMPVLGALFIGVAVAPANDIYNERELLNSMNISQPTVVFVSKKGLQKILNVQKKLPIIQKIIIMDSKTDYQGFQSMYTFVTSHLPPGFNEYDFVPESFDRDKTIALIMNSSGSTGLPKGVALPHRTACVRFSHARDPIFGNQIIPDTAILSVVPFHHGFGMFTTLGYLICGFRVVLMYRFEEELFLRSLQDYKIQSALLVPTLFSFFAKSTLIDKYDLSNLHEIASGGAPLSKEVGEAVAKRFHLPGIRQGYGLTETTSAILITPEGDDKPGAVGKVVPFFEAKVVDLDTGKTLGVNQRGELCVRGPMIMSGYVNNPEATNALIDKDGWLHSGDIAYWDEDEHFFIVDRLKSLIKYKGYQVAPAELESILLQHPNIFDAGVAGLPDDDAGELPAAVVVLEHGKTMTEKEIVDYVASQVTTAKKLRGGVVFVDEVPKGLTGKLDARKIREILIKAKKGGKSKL
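Purified P. pyralis luciferase, 10 nM final, with Km-level 10 uM D-luciferin and 10 uM ATP in 50 mM Tris acetate pH 7.5, 10 mM Mg acetate, 0.01% Tween-20, 0.05% BSA; 6-point qHTS titration about 60 µM downward; luminescence read.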
NPC1 promoter act: activates the NPC1 promoter; Huh7 NPC1 promoter luciferase reporter, 24 h; Potency, µM (highest dose often 9.22 µM), usual class: activators; hit rate 2.4% among 320,000; AID 485313; further: nearly all actives have a fitted effect of over 60% in size
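Luciferase expression driven by the NPC1 promoter was measured in stably transfected Huh7 cells after a 24 h compound incubation, using a luciferase reagent and a luminescence read.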
SMN2 splice enh: enhancers of SMN2 splice variant expression; HEK293 SMN2-luciferase splicing reporter, luminescence, 30-36 h; Potency, µM (doses to about 46.1 µM), usual class: activators; hit rate 2.8% among 210,000; further: nearly all actives have a fitted effect of over 55% in size
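qHTS luciferase splicing reporter: luminescence rises when SMN2 exon 7 is included in transfected HEK293 cells. Compound exposure lasted 30-36 h at 37C, with 4.5 mM final sodium butyrate as control, followed by a ONE-Glo read.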
Luc counter: counter-screen: inhibitors of Kinase-Glo firefly luciferase; hit rate 0.28% among 200,000; AID 1379; Q27757; Kinase-Glo luciferase, ATP luminescence, 8 min; Potency, µM (highest dose often 38.3 µM), usual class: inhibitors; further: nearly all actives have a fitted effect of over 60% in size
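Compound is pinned into ATP-containing buffer (10 uM ATP, imidazole pH 7.2, 7 mM MgCl2). Kinase-Glo luciferase reagent is then added. Light output is recorded following an 8-min room-temperature incubation.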
Hits are given with their value; 0 = inactive; ? = inconclusive; - = not tested or not shown; [ ] = another dose, or the depositor's remark. The call rests on the fitted dose curve; in most records, active means well fitted curve in the direction sought with a large enough effect; inconclusive means small, poorly fitted or top-dose-only effect, or another doubt; inactive means no such curve, though single readings can be large; an effect the other way counts as inactive or inconclusive.

SMILES | Rab9 prom act | ELG1 genotoxic | FLuc modulator | NPC1 promoter act | SMN2 splice enh | Luc counter
CCCc1ccc(OC(=O)c2ccc(O)cc2Cl)cc1 | 1µM | ? | 2.4µM | 2µM | ? | 0
Cc1cccc(N2CCN(C(=O)C3CCN(S(=O)(=O)c4cccs4)CC3)CC2)c1C | - | - | 0 | - | 0 | -
Cc1ccnc(NC(=O)c2c(O)c3ccccc3n(C)c2=O)c1 | 3.98µM | ? | 3.01µM | 3.55µM | 12.6µM | 0
O=C(O)c1cc(-c2cccc3ccccc23)nc2ccccc12 | 0 | 0 | 26.9µM | 0 | - | -
Cc1cccc(NC(=O)Cn2nnc3ccccc32)c1 | 2.8µM | ? | ? | 2.8µM | 0 | 0
COc1cccc(Nc2nc3ccccc3nc2NS(=O)(=O)c2ccc(NC(C)=O)cc2)c1 | 0 | 0 | 24µM | 0 | - | -
C(=N\N1CCOCC1)/c1nc(-c2ccccc2)n2ccccc12 | 0 | 0 | 0 | 0 | 0 | 0
COc1cc(C(=O)N2CCN(c3ccc(Nc4ccccc4)nn3)CC2)cc(OC)c1OC | - | - | 0 | - | - | -
c1ccc2sc(Nc3nc4cc5c(cc4s3)OCO5)nc2c1 | 1µM | 5.2µM | 2.4µM | 3.2µM | 3.2µM | 0
Cc1cccc(-c2nc(C#N)c(N3CCCCC3)o2)c1 | ? | ? | 13.5µM | ? | - | -
Cc1cc(N2CCCCC2)nc2ccc(NC(=O)/C=C/c3ccccc3Cl)cc12 | - | - | 0 | - | 0 | -
Cc1cccc2c(SCC(N)=O)nc(-c3ccccc3)nc12 | 0 | 0 | 0 | 0 | - | -
CCn1c(=O)c(C(=O)Nc2ccc(C)cc2)c(O)c2ccccc21 | 0 | 0 | ? | 0 | - | -
O=C(N/N=C/c1ccc(Cl)cc1)c1cc(-c2cccnc2)nc2ccccc12 | 0 | 0 | 0 | 0 | 0 | 0
CCOc1ccccc1NC(=O)N(C)CCc1c(C)nn(CC)c1C | - | - | 0 | - | - | -
OCC#CCSc1nnc(-c2ccc(Br)cc2)o1 | 0 | 21µM | ? | 0 | 0 | 0
c1ccc(CN2CCN(c3cnc4ccccc4n3)CC2)cc1 | ? | ? | 19µM | ? | - | -
CC1(C)CC(=O)c2cc(-c3nc(-c4ccc(Br)cc4)cs3)c(=O)n(-c3ccccc3)c2C1 | - | - | 0 | - | 0 | -
CCOc1ccc(/C=C2\SC(=S)N(Nc3ccccc3)C2=O)cc1OC | 0 | 0 | 11µM | 0 | 0 | 0
COc1cccc(/C=C/C(=O)c2ccc3c(c2)OCO3)c1OC | 0 | ? | 0.95µM | 0 | - | -
Cc1ccc(N2CCN(c3ncnc4onc(-c5ccc(F)cc5)c34)CC2)c(C)c1 | - | - | 0 | - | - | -
O=C(c1cc(-c2ccc(O)cc2)on1)N1CCN(c2ccccc2)CC1 | 0 | 0 | ? | 0 | 0 | -
CCOc1cccc(C(=O)NC2=NCCS2)c1 | 0.5µM | ? | 12µM | 0.63µM | - | -
CC1CCN(C(=O)CSc2nc3ccccc3[nH]2)CC1 | 3.16µM | ? | 23.9µM | 2.51µM | 15.8µM | 0
Cc1cc(C)nc(NC(=O)COc2ccc(Cl)cc2)c1 | - | - | - | - | 0[9.22 µM] | 0[7.66 µM]
SMILES | Rab9 prom act | ELG1 genotoxic | FLuc modulator | NPC1 promoter act | SMN2 splice enh | Luc counter
O=C(NCCc1ccccc1)c1cc2ncc(Br)cn2n1 | ? | 16µM | ? | 0 | ? | 0
O=C(N/N=C/c1cccc([N+](=O)[O-])c1)c1cc(-c2ccccc2)nc2ccccc12 | 0 | 0 | 0 | 0 | 0[1.84 µM] | 0
COc1cccc(-c2cc(C(=O)NCc3ccccc3)[nH]n2)c1 | - | - | 21µM | - | - | -
CC1CCN(c2ccccc2NC(=O)c2ccc(Br)o2)CC1 | 0 | 0 | 0 | 0 | - | -
O=C(O)C1CCCCC1C(=O)Nc1ccc2c(c1)OCCO2 (stereo not drawn) | 0 | 0 | 0 | 0 | 0 | 0
Cc1ccc2c(COC(=O)c3ccccc3OC(F)F)cc(=O)oc2c1 | 0 | ? | 4.8µM | 0 | - | -
c1ccc2c(c1)Cc1cc3cc4c(cc3nc1-2)OCO4 | - | - | - | - | 0.501µM | 2.82µM
O=C(CSc1nnc(NC(=O)c2ccccc2F)s1)NCc1ccco1 | 4µM | 16µM | 8.5µM | 3.5µM | - | -
Cc1ccc2cc(CCNC(=O)CCCc3ccccc3)c(=O)[nH]c2c1 | 0 | 0 | 0 | 0 | - | -
CC(=O)NNc1ncnc2ccccc12 | 0 | 0 | 0 | 0 | 0 | 0
Cc1cccc(OCCN2C(=O)C(=O)c3cc(C)ccc32)c1 | 0 | ? | 12µM | 0 | 0 | 0
O=S(=O)(NCC(c1cccs1)S(=O)(=O)c1ccccc1)c1ccccc1 (stereo not drawn) | - | - | 0 | - | - | -
COC(=O)Cn1ncc2c3ccccc3n(Cc3ccccc3)c2c1=O | 0 | 0 | 0 | 0 | 0 | 0
O=C(CCC1CCCC1)Nc1cc(Cl)ccc1N1CCOCC1 | 0 | 0 | 0 | 0 | - | -
O=C(NC[C@H](O)c1ccccc1)c1ccccc1 | - | - | - | - | 14µM | 0
O=C(CSc1nc2ccccc2n1Cc1c(F)cccc1Cl)N1CCN(c2ccc(F)cc2)CC1 | - | - | 0 | - | 0 | -
CCCOc1ccc(CNC(=O)CN2C(=O)c3cccnc3Oc3ccc(C)cc32)cc1 | - | - | 0 | - | - | -
